Source: PubChem (National Center for Advancing Translational Sciences (NCATS))
BAZ2B inh: BAZ2B (human) inhibition | Q9UIF8 | AlphaScreen BAZ2B-H3K14Ac peptide displacement | Potency, µM (top dose mostly 114 µM), for the others: at the highest dose activity change, negative = inhibition, most hits filed as inhibitors | actives 4.4% (n = 360,000); note: % is set by controls: 0 for no effect and ±100 for the full control effect; nearly all actives have a fitted effect of over 60% in size
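BAZ2B 50 nM plus b-H3(5-23)K14Ac 50 nM, PBS pH 7.4/0.01% Tween-20, 30 min RT; compound added (max 110 uM), 30 min RT; streptavidin donor/Ni-chelate acceptor beads 10 ug/mL final, 20 min dark; AlphaScreen read.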
JMJD2A Tudor inh: JMJD2A Tudor domain (human) inhibition; Potency, µM (highest dose often 114 µM), without a hit: at the highest dose activity change, negative = inhibition, most hits filed as inhibitors; AID 504339; O75164; actives 4.4% (n = 390,000); AlphaScreen JMJD2A-Tudor / H3K4me3 peptide binding; note: % is set by controls: 0 for no effect and ±100 for the full control effect; nearly all actives have a fitted effect of over 50% in size
G9a inh: blocks human histone lysine methyltransferase G9a; actives 8.8% (n = 350,000); G9a H3K9 monomethylation, AlphaScreen, 2 h; Potency, µM (top dose mostly 102 µM), for inactives: at the highest dose activity, negative = inhibition, hits mostly inhibitors; note: % is set by controls: 0 for no effect and ±100 for the full control effect; nearly all actives have a fitted effect of over 75% in size
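Quantitative HTS format: methyltransferase activity on a biotin-tagged H3K9 peptide is measured by AlphaScreen, using a rabbit anti-monomethyl-H3K9 antibody with streptavidin donor and anti-IgG acceptor beads. Final levels are 20 nM enzyme, 500 nM peptide, 20 uM SAM; 2 h RT.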
PLK1 PBD inh: blocks phosphopeptide binding to human PLK1 polo-box domain; P53350; Plk1 PBD binding of FITC phosphopeptide, fluorescence polarization; Potency, µM, for inactives: max response, negative = inhibition, usual class: inhibitors; actives 2.8% (n = 360,000); AID 720504; note: series mostly up to about 57 µM; % is set by controls: 0 for no effect and ±100 for the full control effect; nearly all actives have a fitted effect of over 65% in size
Target sequence (P53350 whole entry, looked up, the tested form may be a part): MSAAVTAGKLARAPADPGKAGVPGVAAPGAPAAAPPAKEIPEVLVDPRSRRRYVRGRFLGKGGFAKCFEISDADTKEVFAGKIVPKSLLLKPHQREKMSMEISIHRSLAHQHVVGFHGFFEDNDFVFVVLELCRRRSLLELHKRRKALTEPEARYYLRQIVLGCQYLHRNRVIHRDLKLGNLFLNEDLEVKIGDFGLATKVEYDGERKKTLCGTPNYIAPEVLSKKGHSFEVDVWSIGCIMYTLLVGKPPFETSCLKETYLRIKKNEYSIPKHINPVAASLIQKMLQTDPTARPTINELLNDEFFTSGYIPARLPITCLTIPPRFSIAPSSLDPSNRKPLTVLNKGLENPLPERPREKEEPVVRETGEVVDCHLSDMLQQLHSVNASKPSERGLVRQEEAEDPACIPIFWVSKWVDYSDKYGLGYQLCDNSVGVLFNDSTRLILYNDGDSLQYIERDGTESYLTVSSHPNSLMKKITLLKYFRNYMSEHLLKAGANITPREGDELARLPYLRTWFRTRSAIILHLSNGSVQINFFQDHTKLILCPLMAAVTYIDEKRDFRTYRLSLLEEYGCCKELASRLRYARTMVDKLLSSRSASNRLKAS
HP1b binding inh: inhibitors of HP1-beta chromodomain binding to methylated histone tails | AID 540317 | Potency, µM (doses to about 114 µM), inactives show top-dose activity change, negative = inhibition, hits mostly inhibitors | actives 0.56% (n = 390,000) | AlphaScreen HP1-beta / biotin-H3K9me3 peptide binding; note: nearly all actives have a fitted effect of over 70% in size
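Compound inhibition of the preformed complex between 50 nM HP1-beta and 50 nM biotinylated H3K9me3 peptide was read by AlphaScreen. Buffer was PBS pH 7.4 with 0.01% Tween-20. Incubations ran 30 min at room temperature, with 10 ug/mL donor/acceptor beads.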
12-LOX inh: blocks human arachidonate 12S-lipoxygenase; purified 12hLO, xylenol orange hydroperoxide absorbance; Potency, µM (series often up to 108 µM), for inactives: top-dose activity change, negative = inhibition, most hits filed as inhibitors; P18054; AID 1671190; actives 1.1% (n = 580,000); note: % is set by controls: 0 for no effect and ±100 for the full control effect
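Hydroperoxide product was detected by ferrous iron/xylenol orange as the 573 to 405 nm absorbance ratio. Arachidonic acid at 40 uM (final) was turned over for 30 min at room temperature by 150 nM human 12hLO, pH 7.0 Hepes buffer, after 15 min compound preincubation.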
* hit, by the source's call; [ ] = another dose, or the depositor's remark. An excerpt weighted towards active compounds, which were near 9% of everything screened. Calls come from the whole dose curve; as a rule, active = well fitted curve in the direction sought with a large enough effect; inconclusive = small, poorly fitted or top-dose-only effect, or another doubt; inactive = no such curve, though single readings can be large; an effect the other way counts as inactive or inconclusive. Potency is the fitted concentration of half-maximal effect.

For O=C(NC1CCCCC1)NC1CC2CCC(C1)N2C(=S)NCc1ccco1 (stereo unspecified) the results were BAZ2B inh -11%, JMJD2A Tudor inh -19%, G9a inh -26%[59 µM], PLK1 PBD inh -3%, HP1b binding inh 11% and 12-LOX inh 4%.
C[N+](C)(C)CCCN1C(=O)CCCC1=O was read as BAZ2B inh inconclusive, JMJD2A Tudor inh 56µM*, G9a inh -53%, PLK1 PBD inh -2%, HP1b binding inh 16% and 12-LOX inh 20%.
`O=C(O)c1ccc(NC(=O)c2cccc(C(=O)Nc3ccc(C(=O)O)cc3)n2)cc1` gave BAZ2B inh -34%, JMJD2A Tudor inh inconclusive, G9a inh 22µM*, PLK1 PBD inh -11%, HP1b binding inh 58% and 12-LOX inh 8%.
For CCC1Nc2ncnc(N3CCN(c4ccccc4)CC3)c2N(Cc2ccccc2)C1=O (stereo unspecified) the results were JMJD2A Tudor inh -27%, PLK1 PBD inh -20%, HP1b binding inh 24% and 12-LOX inh 1%.
For Clc1ccc(-c2nnc3sc(-c4ccco4)nn23)c(Cl)c1 the results were BAZ2B inh 3% and G9a inh -27%[12.7 µM].
`COc1ccc(CCNC(=O)COc2ccc([N+](=O)[O-])cc2)cc1` gave BAZ2B inh -2%, JMJD2A Tudor inh -23%[11.4 µM], G9a inh -9%[59 µM], PLK1 PBD inh 19µM*, HP1b binding inh -14% and 12-LOX inh 4%.
CCOC(=O)CSc1ccc(C(=O)N2CCN(C)CC2)cc1[N+](=O)[O-] was read as BAZ2B inh 11%, JMJD2A Tudor inh -7%, G9a inh 45µM*, PLK1 PBD inh -5%, HP1b binding inh 31% and 12-LOX inh -14%.
For CC1CC(C)CN(S(=O)(=O)c2ccc3c(c2)CCN3C(=O)CCC(=O)O)C1 (stereo unspecified) the results were BAZ2B inh 1%, JMJD2A Tudor inh -5%, PLK1 PBD inh -19% and HP1b binding inh 23%.
CN(C)c1nc(N2CCN(c3ccc(F)cc3)CC2)c(C#N)c(=O)o1 was read as BAZ2B inh 17%, JMJD2A Tudor inh -11%, G9a inh inconclusive, PLK1 PBD inh -23%, HP1b binding inh 29% and 12-LOX inh -6%.
For Nc1nc2c(ncn2[C@@H]2O[C@H](C(=O)NCCCN3CCCC3=O)[C@@H](O)[C@H]2O)c(=O)[nH]1 the results were 12-LOX inh 14%.
`Cc1cccc(NC(=O)c2cccc(S(=O)(=O)Nc3ccccc3C(=O)O)c2)c1` gave BAZ2B inh -27%, JMJD2A Tudor inh -8%, G9a inh -1%[0.501 µM], PLK1 PBD inh 1%, HP1b binding inh 32% and 12-LOX inh 0%.
For Cc1cc(C)cc(C(=O)NN2CCN(C)CC2)c1 the results were BAZ2B inh 4%, JMJD2A Tudor inh 22µM*, G9a inh 3%[12.7 µM], PLK1 PBD inh 12µM*, HP1b binding inh -5% and 12-LOX inh -8%.
CC(C)n1cnc2c(N(C)c3ccccc3)nc(N(CCN(C)C)Cc3ccccc3)nc21 was read as BAZ2B inh 32µM*, JMJD2A Tudor inh 45µM*, G9a inh inconclusive, PLK1 PBD inh -15%, HP1b binding inh inconclusive and 12-LOX inh -19%.
CC(C)C(=O)N(c1cc2sc(=O)oc2c2ccccc12)S(=O)(=O)c1cccs1 was read as BAZ2B inh 50µM*, JMJD2A Tudor inh inconclusive, G9a inh 1.8µM*, PLK1 PBD inh -22%, HP1b binding inh -2% and 12-LOX inh inconclusive.
For CC(=O)c1ccc2c(c1)c(C#N)c1ccccc1[n+]2[O-] the results were BAZ2B inh -5%, JMJD2A Tudor inh -4%, G9a inh 12%, PLK1 PBD inh 2.4µM*, HP1b binding inh 14% and 12-LOX inh 0%.
Screening Cc1ccc(C)c(N=Cc2ccc([N+](=O)[O-])cc2)c1 returned 12-LOX inh -12%.
`COc1ccc(S(=O)(=O)N2CCN(CCNC(=O)COc3ccc(C(C)C)cc3)CC2)cc1` gave 12-LOX inh 35µM*.
